Measurements reported in PubChem BioAssay AID1159580 (chemical genetic matrix, 2015).
“And” between values parts separate entries of the source, which are not always exact repeats. Equal entries are not always repeated. Screen size: about 5,500 compounds; about 2,000 (36%) were called active. About 18% were inconclusive and are not listed. No stated cut-off is given here; in the data, active means normalized growth mostly below about 0.91 (no sharp cut-off); inconclusive means no clear call, values can overlap the other calls; inactive means mostly above about 0.92. Some of the results follow.

Assay: chemical genetic growth profiling, strain panel (AID 1159580);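 further: tested at 20 µM; growth read once vehicle control cultures reached saturation at 30 °C; 1 = growth at the plate median or of vehicle wells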
Details: S. cerevisiae deletion strains, growth OD

Measured: normalized growth

CC(C)=CCc1c2c(c3occ(-c4ccc(O)cc4)c(=O)c3c1O)C=CC(C)(C)O2
0.719 (active) and 0.977 (inactive): locus YJL095W, strain BCK1, stronger effect = lower value
0.886 (active) and 0.97 (inactive): locus YHR030C, strain SLT2, stronger effect = lower value
inactive: locus YAL021C, strain ccr4, stronger effect = lower value 0.962 | locus YAL026C, strain drs2, stronger effect = lower value 0.911 | locus YBR021W, strain FUR4, stronger effect = lower value 0.913 | locus YBR171W, strain sec66, stronger effect = lower value 1.01 | locus YBR229C, strain ROT2, stronger effect = lower value 0.929 | locus YCL029C, strain bik1, stronger effect = lower value 0.926 | locus YCL061C, strain MRC1, stronger effect = lower value 0.947 | locus YCL069W, strain vba3, stronger effect = lower value 0.987 | locus YCR088W, strain abp1, stronger effect = lower value 1.01 | locus YDL005C, strain med2, stronger effect = lower value 0.995 | locus YDL040C, strain nat1, stronger effect = lower value 0.991 | locus YDL101C, strain DUN1, stronger effect = lower value 0.903 | locus YDL185W, strain tfp1, stronger effect = lower value 0.995 | locus YDR001C, strain nth1, stronger effect = lower value 1.01 | locus YDR101C, strain arx1, stronger effect = lower value 0.953 | locus YDR137W, strain rgp1, stronger effect = lower value 1.01 | locus YDR159W, strain sac3, stronger effect = lower value 1.07 | locus YDR195W, strain ref2 1.14 | locus YDR334W, strain swr1, stronger effect = lower value 0.92 | locus YDR335W, strain msn5, stronger effect = lower value 0.981 | locus YDR392W, strain spt3, stronger effect = lower value 0.78 | locus YDR502C, strain sam2, stronger effect = lower value 0.938 | locus YEL003W, strain gim4, stronger effect = lower value 0.94 | locus YEL037C, strain rad23, stronger effect = lower value 0.958 | locus YEL061C, strain CIN8 (second series), stronger effect = lower value 1.01 | locus YER016W, strain bim1, stronger effect = lower value 0.963 | locus YER110C, stronger effect = lower value 0.989 | locus YER111C, strain swi4, stronger effect = lower value 0.969 | locus YER155C, strain BEM2 (second series), stronger effect = lower value 0.956 | locus YER155C, strain BEM2, stronger effect = lower value 0.98 | locus YGL078C, strain dbp3, stronger effect = lower value 1 | locus YGL167C, strain pmr1, stronger effect = lower value 0.976 | locus YGL227W, strain vid30, stronger effect = lower value 1.01 | locus YGL240W, strain doc1, stronger effect = lower value 1.02 | locus YGR135W, strain pre9, stronger effect = lower value 0.955 | locus YGR252W, strain gcn5, stronger effect = lower value 1.03 | locus YHR079C, strain IRE1 (second series), stronger effect = lower value 1 | locus YHR079C, strain IRE1, stronger effect = lower value 0.992 | locus YHR094C, strain hxt1, stronger effect = lower value 1.01 | locus YIL125W, strain kgd1, stronger effect = lower value 0.982 | locus YIR030C, strain dcg1, stronger effect = lower value 0.995 | locus YJL092W, strain hpr5, stronger effect = lower value 0.977 | locus YJL115W, strain asf1, stronger effect = lower value 1.01 | locus YJL129C, strain trk1, stronger effect = lower value 1.02 | locus YJL134W, strain LCB3, stronger effect = lower value 0.944 | locus YJL154C, strain vps35, stronger effect = lower value 1.01 | locus YJL168C, strain set2, stronger effect = lower value 0.996 | locus YJR066W, strain TOR1, stronger effect = lower value 0.906 | locus YKL009W, strain mrt4, stronger effect = lower value 0.961 | locus YKL068W, stronger effect = lower value 1.01 | locus YKL085W, strain MDH1 (second series), stronger effect = lower value 1.02 | locus YKL085W, strain MDH1, stronger effect = lower value 1.02 | locus YKR001C, strain vps1, stronger effect = lower value 0.927 | locus YKR026C, strain gcn3, stronger effect = lower value 1 | locus YKR091W, strain srl3, stronger effect = lower value 0.98 | locus YLL001W, strain dnm1, stronger effect = lower value 0.937 | locus YLL041C, strain sdh2, stronger effect = lower value 0.982 | locus YLR039C, strain RIC1, stronger effect = lower value 0.863 | locus YLR102C, strain apc9, stronger effect = lower value 1.05 | locus YLR113W, strain HOG1, stronger effect = lower value 0.965 | locus YLR258W, strain gsy2, stronger effect = lower value 0.926 | locus YLR262C, strain YPT6 (second series), stronger effect = lower value 0.881 | locus YLR370C, strain arc18, stronger effect = lower value 0.978 | locus YLR384C, strain iki3, stronger effect = lower value 1 | locus YML032C, strain rad52, stronger effect = lower value 0.987 | locus YML120C, strain ndi1, stronger effect = lower value 0.99 | locus YML124C, strain tub3, stronger effect = lower value 0.994 | locus YMR078C, strain ctf18, stronger effect = lower value 1.03 | locus YMR125W, strain sto1, stronger effect = lower value 1.07 | locus YMR129W, stronger effect = lower value 0.968 | locus YMR205C, strain PFK2, stronger effect = lower value 0.902 | locus YMR223W, strain ubp8, stronger effect = lower value 0.936 | locus YMR231W, strain pep5, stronger effect = lower value 0.948 | locus YMR307W, strain GAS1, stronger effect = lower value 0.724 | locus YNL067W, strain RPL9B, stronger effect = lower value 0.93 | locus YNL071W, strain lat1, stronger effect = lower value 0.943 | locus YNL183C, strain NPR1, stronger effect = lower value 0.908 | locus YNL248C, strain rpa49, stronger effect = lower value 0.951 | locus YNL250W, strain rad50, stronger effect = lower value 0.999 | locus YNL271C, strain bni1, stronger effect = lower value 1.01 | locus YNL298W, strain CLA4, stronger effect = lower value 0.991 | locus YNL307C, strain MCK1, stronger effect = lower value 0.957 | locus YNL322C, strain KRE1 (second series), stronger effect = lower value 1.05 | locus YNR049C, strain mso1, stronger effect = lower value 0.999 | locus YNR052C, strain pop2, stronger effect = lower value 1 | locus YOL012C, strain htz1 0.443 | locus YOL147C, strain pex11, stronger effect = lower value 1 | locus YOR001W, strain rrp6, stronger effect = lower value 0.988 | locus YOR080W, strain dia2, stronger effect = lower value 0.934 | locus YOR136W, strain idh2, stronger effect = lower value 0.996 | locus YOR144C, strain elg1, stronger effect = lower value 1 | locus YOR231W, strain MKK1, stronger effect = lower value 0.991 | locus YOR270C, strain vph1, stronger effect = lower value 0.849 | locus YOR290C, strain snf2, stronger effect = lower value 1 | locus YOR316C, strain cot1, stronger effect = lower value 0.988 | locus YPL078C, strain atp4, stronger effect = lower value 0.985 | locus YPL240C, strain hsp82, stronger effect = lower value 0.957 | locus YPL241C, strain CIN2, stronger effect = lower value 0.936 | locus YPL256C, strain CLN2, stronger effect = lower value 1 | locus YPR119W, strain clb2, stronger effect = lower value 1.02 | locus YPR141C, strain kar3, stronger effect = lower value 1.01 | locus YPR163C, strain tif3, stronger effect = lower value 0.979
active: locus YAL013W, strain DEP1, stronger effect = lower value 0.718 | locus YAL030W, strain snc1, stronger effect = lower value 0.876 | locus YBL061C, strain skt5, stronger effect = lower value 0.739 | locus YBR009C, strain hhf1, stronger effect = lower value 0.882 | locus YBR023C, strain chs3, stronger effect = lower value 0.747 | locus YBR231C, strain swc5, stronger effect = lower value 0.751 | locus YBR279W, strain paf1, stronger effect = lower value 0.796 | locus YCL011C, strain gbp2, stronger effect = lower value 0.881 | locus YCL016C, strain dcc1, stronger effect = lower value 0.869 | locus YDL035C, strain GPR1, stronger effect = lower value 0.72 | locus YDL074C, strain BRE1, stronger effect = lower value 0.727 | locus YDL134C, strain PPH21, stronger effect = lower value 0.736 | locus YDL192W, strain arf1, stronger effect = lower value 0.859 | locus YDR069C, strain doa4, stronger effect = lower value 0.711 | locus YDR162C, strain NBP2, stronger effect = lower value 0.664 | locus YDR297W, strain sur2, stronger effect = lower value 0.828 | locus YDR318W, strain mcm21, stronger effect = lower value 0.911 | locus YDR388W, stronger effect = lower value 0.917 | locus YEL061C, strain CIN8, stronger effect = lower value 0.869 | locus YER015W, strain faa2, stronger effect = lower value 0.653 | locus YER167W, strain BCK2, stronger effect = lower value 0.896 | locus YFR010W, strain ubp6, stronger effect = lower value 0.895 | locus YGL086W, strain mad1, stronger effect = lower value 0.861 | locus YGL173C, strain kem1, stronger effect = lower value 0.666 | locus YGL248W, strain PDE1, stronger effect = lower value 0.705 | locus YGL253W, strain hxk2, stronger effect = lower value 0.87 | locus YHR013C, strain ard1, stronger effect = lower value 0.755 | locus YHR027C, strain rpn1, stronger effect = lower value 0.614 | locus YHR129C, strain ARP1, stronger effect = lower value 0.769 | locus YHR142W, strain chs7, stronger effect = lower value 0.838 | locus YHR200W, strain rpn10, stronger effect = lower value 0.893 | locus YIL066C, strain RNR3, stronger effect = lower value 0.663 | locus YIL073C, strain SPO22, stronger effect = lower value 0.537 | locus YJL095W, strain BCK1 (second series), stronger effect = lower value 0.834 | locus YJL164C, strain tpk1, stronger effect = lower value 0.77 | locus YJL166W, strain qcr8, stronger effect = lower value 0.811 | locus YJL187C, strain SWE1 (second series), stronger effect = lower value 0.77 | locus YJL187C, strain SWE1, stronger effect = lower value 0.803 | locus YJR043C, strain POL32, stronger effect = lower value 0.717 | locus YJR075W, strain HOC1, stronger effect = lower value 0.852 | locus YKL160W, strain elf1, stronger effect = lower value 0.868 | locus YKL190W, strain CNB1, stronger effect = lower value 0.772 | locus YLL026W, stronger effect = lower value 0.915 | locus YLR027C, strain aat2, stronger effect = lower value 0.907 | locus YLR058C, strain SHM2, stronger effect = lower value 0.802 | locus YLR221C, strain rsa3, stronger effect = lower value 0.858 | locus YLR268W, strain sec22, stronger effect = lower value 0.841 | locus YLR320W, strain mms22, stronger effect = lower value 0.863 | locus YLR342W, strain FKS1, stronger effect = lower value 0.775 | locus YLR357W, strain rsc2, stronger effect = lower value 0.814 | locus YLR371W, strain rom2, stronger effect = lower value 0.806 | locus YLR418C, strain cdc73, stronger effect = lower value 0.827 | locus YML016C, strain PPZ1, stronger effect = lower value 0.677 | locus YMR058W, strain fet3, stronger effect = lower value 0.429 | locus YNL128W, strain TEP1, stronger effect = lower value 0.643 | locus YNL153C, strain GIM3, stronger effect = lower value 0.835 | locus YNL209W, strain ssb2, stronger effect = lower value 0.51 | locus YNL233W, strain BNI4, stronger effect = lower value 0.787 | locus YOL006C, strain TOP1, stronger effect = lower value 0.389 | locus YOR061W, strain CKA2, stronger effect = lower value 0.733 | locus YOR069W, strain VPS5, stronger effect = lower value 0.87 | locus YOR070C, strain gyp1, stronger effect = lower value 0.812 | locus YOR083W, strain WHI5, stronger effect = lower value 0.866 | locus YOR106W, strain vam3, stronger effect = lower value 0.634 | locus YOR184W, strain ser1, stronger effect = lower value 0.869 | locus YOR265W, strain rbl2, stronger effect = lower value 0.888 | locus YPL051W, strain arl3, stronger effect = lower value 0.658 | locus YPL106C, strain sse1, stronger effect = lower value 0.793 | locus YPR167C, strain met16, stronger effect = lower value 0.913 | strain wtn01, stronger effect = lower value 0.811
